Reference: PubChem BioAssay (NCATS)
Values joined by “and” are separate entries in the source; they are usually repeats but may differ in a detail not shown here. Equal values may be shown once. Records with an inconclusive call do not appear. Active and inactive are the calls of the source. Unless noted, calls come from the whole dose curve; as a rule, active = well fitted curve in the direction sought with a large enough effect; inconclusive = small, poorly fitted or top-dose-only effect, or another doubt; inactive = no such curve, though single readings can be large; an effect the other way counts as inactive or inconclusive.

How the values were obtained:
[1] = Cell Viability - Jurkat (AID 426;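 active = dose-dependent loss of cell ATP signal giving a full or clear fitted curve, ranked by lower potency value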;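 note: potency is the fitted concentration of half-maximal effect; cells exposed to compound for 40 hours at 37 °C before ATP read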); settings: qHTS
Summary of the method: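 Cells of the human T-cell leukemia line Jurkat (E6-1) are seeded at 5000 per well, treated with compound across a concentration range for 40 hours at 37 °C, then lysed with CellTiter-Glo; luminescence reports ATP.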

[2] = Cellular Toxicity (caspase-3) Jurkat (AID 655); settings: Jurkat caspase-3 activation, luminescence; caspase-3 activation: at 92.2 µM (top of the series), DMSO = 0%, tamoxifen = 100%;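 note: cells exposed to compound for 16 h at 37 °C before reading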
Summary of the method: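 Jurkat cells (5000/well) in complete medium exposed 16 h at 37 C; caspase-3/7 activity read by Caspase-Glo luminescence after 20 min at room temperature. Normalized to DMSO and 100 uM tamoxifen; AC50 from Hill fits.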

[3] = Cellular Toxicity (caspase-3) BJ (AID 658); settings: BJ fibroblasts, luminescence; Potency: caspase-3 activation; series mostly up to 91.7 µM;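 note: 0% = DMSO basal and 100% = 10 µM staurosporine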
Summary of the method: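 qHTS, BJ fibroblasts, 1000 cells/well; 5 hr preincubation, 16 hr compound, 37 °C; Caspase-Glo 3/7 reagent, 1 hr RT; luminescence. DMSO = 0%, 10 uM staurosporine = 100%. Hill-equation AC50.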

[4] = Cell Viability - LYMP1-002 - Assay at 16 hr (AID 948); settings: LYMP1-002 lymphoblastoid cell viability; series mostly up to 92.2 µM;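 note: 0% = DMSO alone and full effect = 92 µM tetraoctylammonium bromide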
Summary of the method: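 LYMP1-002 human lymphoblastoid cells, 2500/well, were treated with compounds for 16 hr at 37 C in complete medium. Viability was read as intracellular ATP by CellTiter-Glo luminescence, and AC50 was derived from a Hill fit to concentration-response data.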

[5] = Cell Viability - LYMP2-003 (AID 965); settings: LYMP2-003 lymphoblastoid cell viability; series mostly up to 92.2 µM;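 note: cells exposed to compounds for 24 h before reading; nearly all actives have a fitted effect of over 50% in size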; note: potency is the fitted concentration of half-maximal effect
Summary of the method: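 Human lymphoblastoid LYMP2-003 cells, 2500/well, exposed to compounds for 24 h at 37 C in complete medium. Viability read as intracellular ATP by CellTiter-Glo luminescence; AC50 from Hill-equation fits of qHTS concentration-response data.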

[6] = Cell Viability - LYMP1-002 - Assay at 24 hr (AID 993); settings: LYMP1-002 lymphoblastoid cells viability; series mostly up to 92.2 µM; note: % is set by controls: 0 for no effect and ±100 for the full control effect
Summary of the method: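 Acute toxicity is measured as concentration-dependent loss of cellular ATP in a human lymphoblastoid line (Coriell LYMP1-002) after 24 h treatment in complete medium. ATP is quantified by luciferase luminescence and AC50 derived by Hill modelling.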

[7] = molecular target: Estrogen receptor (Homo sapiens) (UniProt P03372); assay: qHTS assay for small molecule antagonists of estrogen receptor alpha signaling (AID 588513; active = well fitted curve in the direction sought with a large enough effect in the signal ratio, with a control signal flat, not every such curve was filed as active; the % refers to the signal ratio; note: % is set by controls: 0 for no effect and ±100 for the full control effect); settings: ER-alpha-UAS-bla HEK293, beta-lactamase ratio, antagonist mode; series mostly up to 76.9 µM
Chain of Estrogen receptor (Homo sapiens) (P03372 whole entry, looked up): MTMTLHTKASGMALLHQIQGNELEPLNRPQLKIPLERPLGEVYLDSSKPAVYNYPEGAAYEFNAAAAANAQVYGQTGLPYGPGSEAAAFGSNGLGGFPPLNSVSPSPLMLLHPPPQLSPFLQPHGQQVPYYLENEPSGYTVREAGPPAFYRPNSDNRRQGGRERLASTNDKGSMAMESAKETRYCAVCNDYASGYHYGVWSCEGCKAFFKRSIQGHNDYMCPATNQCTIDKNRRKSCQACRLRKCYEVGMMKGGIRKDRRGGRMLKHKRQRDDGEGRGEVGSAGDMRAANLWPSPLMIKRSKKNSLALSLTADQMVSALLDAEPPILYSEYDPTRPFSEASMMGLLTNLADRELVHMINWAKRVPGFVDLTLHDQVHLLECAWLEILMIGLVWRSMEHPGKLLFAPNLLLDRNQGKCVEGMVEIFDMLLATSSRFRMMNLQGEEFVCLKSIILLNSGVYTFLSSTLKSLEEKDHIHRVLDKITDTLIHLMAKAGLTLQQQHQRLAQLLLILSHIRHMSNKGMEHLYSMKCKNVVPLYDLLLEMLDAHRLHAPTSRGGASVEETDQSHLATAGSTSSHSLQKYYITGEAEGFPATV
Summary of the method: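 ER-alpha-UAS-bla GripTite HEK 293 cells in 2% charcoal/dextran-treated FBS medium; compounds titrated (1:2, duplicate), then stimulated with 0.5 nM 17-beta-estradiol for 18 h at 37C. CCF4 beta-lactamase fluorescence; Hill-fit IC50 and efficacy.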

[8] = molecular target: Peroxisome proliferator-activated receptor gamma (Homo sapiens) (UniProt P37231); assay: qHTS assay for small molecule agonists of peroxisome proliferator-activated receptor gamma signaling (AID 588536; active = well fitted curve in the direction sought with a large enough effect in the signal ratio, with a control signal flat, not every such curve was filed as active; the % refers to the signal ratio;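 note: 0% = DMSO basal wells and 100% = rosiglitazone at 2 µM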); settings: HEK293 PPARg-UAS-bla, beta-lactamase ratio, 16 h, percent of rosiglitazone response, DMSO as zero; series mostly up to 76.7 µM
Chain of Peroxisome proliferator-activated receptor gamma (Homo sapiens) (P37231 whole entry, looked up): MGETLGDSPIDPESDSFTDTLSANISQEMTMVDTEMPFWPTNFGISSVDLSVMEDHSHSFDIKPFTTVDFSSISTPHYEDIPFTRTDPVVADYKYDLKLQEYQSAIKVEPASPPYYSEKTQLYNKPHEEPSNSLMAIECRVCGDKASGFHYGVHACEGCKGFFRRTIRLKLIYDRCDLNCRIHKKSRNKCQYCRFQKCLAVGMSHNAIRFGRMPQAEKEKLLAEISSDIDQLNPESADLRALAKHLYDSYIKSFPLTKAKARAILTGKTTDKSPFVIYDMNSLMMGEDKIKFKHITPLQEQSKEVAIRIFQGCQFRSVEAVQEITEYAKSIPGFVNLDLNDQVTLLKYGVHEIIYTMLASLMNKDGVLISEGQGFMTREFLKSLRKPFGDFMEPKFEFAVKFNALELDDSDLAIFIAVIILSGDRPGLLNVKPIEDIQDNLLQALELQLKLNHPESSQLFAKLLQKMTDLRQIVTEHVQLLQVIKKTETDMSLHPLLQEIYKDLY
Summary of the method: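 Compound treatment: 16 h, 37 C, HEK293 GeneBLAzer cells. Detection: CCF4, 2 h RT. Values: Hill-fit EC50, efficacy as % of 2 uM rosiglitazone.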

[9] = molecular target: Vitamin D3 receptor (Homo sapiens) (UniProt P11473); assay: qHTS assay for small molecule agonists of vitamin D receptor signaling (AID 588543; calls by dose curve;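 note: 0% = DMSO basal and 100% = reference agonist control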); settings: HEK293T VDR-UAS-bla, beta-lactamase ratio, 16 h; series mostly up to 76.8 µM
Chain of Vitamin D3 receptor (Homo sapiens) (P11473 whole entry, looked up): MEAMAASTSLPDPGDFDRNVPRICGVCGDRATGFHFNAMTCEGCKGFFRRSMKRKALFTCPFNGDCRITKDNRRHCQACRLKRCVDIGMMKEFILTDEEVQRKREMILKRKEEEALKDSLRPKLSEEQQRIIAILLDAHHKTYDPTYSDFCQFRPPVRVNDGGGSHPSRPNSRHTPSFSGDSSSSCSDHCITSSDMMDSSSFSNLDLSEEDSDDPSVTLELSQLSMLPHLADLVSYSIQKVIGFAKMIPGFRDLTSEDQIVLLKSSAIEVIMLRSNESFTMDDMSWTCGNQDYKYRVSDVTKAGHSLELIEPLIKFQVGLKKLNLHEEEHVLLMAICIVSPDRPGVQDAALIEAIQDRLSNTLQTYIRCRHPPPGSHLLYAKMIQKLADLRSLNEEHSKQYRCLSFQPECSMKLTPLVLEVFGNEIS
Summary of the method: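 VDR-UAS-bla HEK293T cells, 2000/well, 2% charcoal-stripped FBS; compound titration 16 h at 37 C; CCF4 beta-lactamase ratio read. Normalized to 50 nM 1-alpha,25-dihydroxyvitamin D3 (100%) and DMSO; Hill fit gives EC50, efficacy.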

[10] = molecular target: Voltage-gated inwardly rectifying potassium channel KCNH2 (Homo sapiens) (UniProt Q12809); assay: qHTS Assay for Small Molecule Inhibitors of the Human hERG Channel Activity (AID 588834); settings: U2OS BacMam hERG, FluxOR thallium flux fluorescence; series mostly up to 92.2 µM;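 note: top concentration of the series differs between compounds; % is set by controls: 0 for no effect and ±100 for the full control effect; lower thallium flux fluorescence means stronger hERG block; nearly all actives have a fitted effect of over 50% in size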
Chain of Voltage-gated inwardly rectifying potassium channel KCNH2 (Homo sapiens) (Q12809 whole entry, looked up): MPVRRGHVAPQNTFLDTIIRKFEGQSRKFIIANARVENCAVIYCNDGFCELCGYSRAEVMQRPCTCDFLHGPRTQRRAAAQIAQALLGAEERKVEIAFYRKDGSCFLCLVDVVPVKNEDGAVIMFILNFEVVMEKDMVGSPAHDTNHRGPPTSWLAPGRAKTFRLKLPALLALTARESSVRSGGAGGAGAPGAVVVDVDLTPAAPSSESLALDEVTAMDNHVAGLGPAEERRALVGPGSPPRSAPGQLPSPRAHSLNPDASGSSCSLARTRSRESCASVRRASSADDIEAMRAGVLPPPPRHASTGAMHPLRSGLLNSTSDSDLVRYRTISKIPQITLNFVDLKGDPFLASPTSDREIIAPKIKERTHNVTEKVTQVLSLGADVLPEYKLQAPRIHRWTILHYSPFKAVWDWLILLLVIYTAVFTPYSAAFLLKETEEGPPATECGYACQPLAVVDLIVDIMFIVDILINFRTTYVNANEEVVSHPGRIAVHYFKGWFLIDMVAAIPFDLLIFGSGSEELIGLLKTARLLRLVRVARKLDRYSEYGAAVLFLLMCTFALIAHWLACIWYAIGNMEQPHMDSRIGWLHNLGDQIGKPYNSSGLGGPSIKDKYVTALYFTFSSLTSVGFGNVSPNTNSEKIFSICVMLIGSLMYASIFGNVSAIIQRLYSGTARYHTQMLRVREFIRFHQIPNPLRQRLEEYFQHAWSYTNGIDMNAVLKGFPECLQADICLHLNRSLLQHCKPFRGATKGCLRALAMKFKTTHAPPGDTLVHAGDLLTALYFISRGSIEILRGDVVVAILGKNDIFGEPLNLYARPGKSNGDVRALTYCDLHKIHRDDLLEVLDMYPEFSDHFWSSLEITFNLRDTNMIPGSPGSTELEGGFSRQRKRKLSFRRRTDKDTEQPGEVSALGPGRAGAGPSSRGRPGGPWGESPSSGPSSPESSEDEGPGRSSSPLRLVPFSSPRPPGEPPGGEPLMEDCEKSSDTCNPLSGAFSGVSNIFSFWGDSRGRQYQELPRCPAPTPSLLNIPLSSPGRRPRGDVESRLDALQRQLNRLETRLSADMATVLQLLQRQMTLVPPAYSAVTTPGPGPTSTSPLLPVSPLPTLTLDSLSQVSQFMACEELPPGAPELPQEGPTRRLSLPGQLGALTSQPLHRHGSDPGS
Summary of the method: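 Thallium serves as surrogate for K+ influx through BacMam-delivered hERG in U2OS cells. Compounds are added for about 10 minutes after dye loading; stimulation buffer then starts flux, monitored kinetically on FDSS.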

[11] = qHTS assay for small molecule agonists of the antioxidant response element (ARE) signaling pathway (AID 651741; active = well fitted activation curve with a large enough effect in the signal ratio; the % refers to the signal ratio; note: potency is the fitted concentration of half-maximal effect; for activation: % of control where 0% means no effect); settings: HepG2 ARE-bla reporter, beta-lactamase FRET ratio, 16 h; series mostly up to 96 µM
Summary of the method: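 Stably integrated ARE-beta-lactamase reporter HepG2 cells; 16 h compound incubation, 37 C; LiveBLAzer FRET substrate 2 h at room temperature; fluorescence intensity.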

[12] = qHTS assay for small molecule activators of the nuclear factor-kappa B (NF-kB) signaling pathway (AID 651749; active = well fitted activation curve with a large enough effect in the signal ratio; the % refers to the signal ratio; note: % of control where 0% means no effect); settings: NF-kB-bla ME-180 cells, beta-lactamase FRET ratio, 16 h; stronger effect = higher value
Summary of the method: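 In this qHTS format, compounds acting as activators increase NF-kB-driven beta-lactamase in ME-180 cells, measured as disrupted FRET after 16 hr exposure at 37C and 5% CO2.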

[13] = molecular target: Tumor necrosis factor (Homo sapiens) (UniProt P01375); assay: qHTS assay to identify small molecules that stimulate Tumor Necrosis Factor-alpha (TNF-alpha) secretion (AID 651757; active = well fitted curve in the direction sought with a large enough effect in the signal ratio; the % refers to the signal ratio; note: 0% is about no effect); settings: Human cells, HTRF 665/615 ratio; series mostly up to 92.2 µM
Chain of Tumor necrosis factor (Homo sapiens) (P01375 whole entry, looked up): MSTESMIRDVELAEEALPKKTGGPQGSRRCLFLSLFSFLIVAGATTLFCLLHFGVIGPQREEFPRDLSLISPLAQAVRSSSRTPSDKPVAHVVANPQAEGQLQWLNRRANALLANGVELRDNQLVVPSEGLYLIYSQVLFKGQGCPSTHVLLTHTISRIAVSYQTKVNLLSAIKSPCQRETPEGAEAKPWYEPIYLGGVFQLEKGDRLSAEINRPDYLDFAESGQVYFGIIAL
Summary of the method: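 Human monocytic THP-1 cells are plated, treated with compound and held at 37 C for 17 hrs. Labeled anti-TNF-alpha antibody mixture is then added; after 3 hr at room temperature, TR-FRET signal reports secreted TNF-alpha.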

[14] = molecular target: Nuclear receptor ROR-gamma (Homo sapiens) (UniProt P51449); assay: qHTS assay for small molecule antagonists of the retinoid-related orphan receptor gamma (ROR-gamma) signaling pathway (AID 651802); settings: ROR-gamma antagonist cell reporter assay; series mostly up to 92.2 µM;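 note: CHO cells with doxycycline-induced ROR-gamma expression; % is set by controls: 0 for no effect and ±100 for the full control effect; nearly all actives have a fitted effect of over 60% in size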
Chain of Nuclear receptor ROR-gamma (Homo sapiens) (P51449 whole entry, looked up): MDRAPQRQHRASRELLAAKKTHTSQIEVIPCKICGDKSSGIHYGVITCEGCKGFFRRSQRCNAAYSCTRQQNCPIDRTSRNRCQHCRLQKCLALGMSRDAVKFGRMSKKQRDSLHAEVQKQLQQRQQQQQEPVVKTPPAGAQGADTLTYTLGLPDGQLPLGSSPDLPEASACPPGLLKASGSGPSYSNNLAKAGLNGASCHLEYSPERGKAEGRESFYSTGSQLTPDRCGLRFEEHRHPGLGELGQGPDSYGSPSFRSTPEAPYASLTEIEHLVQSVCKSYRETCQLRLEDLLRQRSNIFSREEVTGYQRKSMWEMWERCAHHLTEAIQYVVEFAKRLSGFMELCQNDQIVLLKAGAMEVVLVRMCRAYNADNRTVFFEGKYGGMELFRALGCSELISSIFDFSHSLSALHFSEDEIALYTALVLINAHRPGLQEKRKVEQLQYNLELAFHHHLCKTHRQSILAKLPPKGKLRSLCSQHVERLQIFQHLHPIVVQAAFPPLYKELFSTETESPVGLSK
Summary of the method: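 Steps: cells dispensed; compound or DMSO transferred by pin tool; doxycycline added to induce the ROR response element-driven luciferase; plates held 16hr at 37C; ONE-Glo added and luminescence measured.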

[15] = qHTS assay for small molecule antagonists of the retinoid-related orphan receptor gamma (ROR-gamma) signaling pathway - cell viability counter screen (AID 720652; active = well fitted curve in the direction sought with a large enough effect in the repeat runs; an effect the other way counts as inactive or inconclusive;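 note: CHO reporter cells with doxycycline-induced ROR-gamma expression; compound exposure lasted 16 hr before ATP read; % is set by controls: 0 for no effect and ±100 for the full control effect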); settings: RORgamma reporter cell line viability counter screen; series mostly up to 92.2 µM
Summary of the method: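 Steps: seed CHO cells bearing TET-inducible ROR and ROR response element-luciferase; rest 5 hr at 37 C; add compound, then doxycycline; incubate 16 hr; add CellTiter-Glo and read luminescence as ATP-based viability.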

[16] = Cell Viability - Hek293 (AID 427;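 active = compounds whose dose-response curve shows a full or clear partial loss of cell viability, called from curve shape rather than a numeric limit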;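 note: potency is the fitted concentration of half-maximal effect; cells exposed to compound for 40 hours at 37 °C before reading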); settings: qHTS
Summary of the method: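 Luminescent ATP read-out (CellTiter-Glo, 20 min RT) after 40 hr compound exposure at 37 °C in complete medium. Signal normalized to DMSO (basal) and 100 uM tamoxifen (100% inhibition); concentration-response fitted with the standard Hill equation to give AC50.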

[17] = molecular target: Cytochrome P450 3A4 (Homo sapiens) (UniProt P08684); assay: qHTS Assay for Inhibitors and Substrates of Cytochrome P450 3A4 (AID 884); settings: recombinant CYP3A4, Luciferin-PPXE luminescence; series mostly up to 57.1 µM; note: % is set by controls: 0 for no effect and ±100 for the full control effect; nearly all actives have a fitted effect of over 50% in size
Chain of Cytochrome P450 3A4 (Homo sapiens) (P08684 whole entry, looked up): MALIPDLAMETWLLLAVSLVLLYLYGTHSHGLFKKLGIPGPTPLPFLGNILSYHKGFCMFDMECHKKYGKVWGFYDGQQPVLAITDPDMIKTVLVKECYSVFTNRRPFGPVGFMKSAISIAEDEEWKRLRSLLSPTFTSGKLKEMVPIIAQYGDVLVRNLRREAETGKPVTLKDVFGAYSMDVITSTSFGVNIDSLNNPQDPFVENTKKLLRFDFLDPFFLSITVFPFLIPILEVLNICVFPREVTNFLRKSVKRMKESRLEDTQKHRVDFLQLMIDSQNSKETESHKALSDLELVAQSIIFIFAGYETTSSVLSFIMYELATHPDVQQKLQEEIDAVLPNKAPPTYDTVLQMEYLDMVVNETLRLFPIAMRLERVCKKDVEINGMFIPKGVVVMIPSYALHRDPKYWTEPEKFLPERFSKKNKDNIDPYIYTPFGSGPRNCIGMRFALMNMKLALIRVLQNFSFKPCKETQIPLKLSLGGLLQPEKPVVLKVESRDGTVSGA
Summary of the method: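 Luminescent readout of luciferin produced by CYP3A4 (20 nM) dealkylation of Luciferin-PPXE, 25 uM (its KM). NADPH-driven reaction ran 60 min at RT after 10 min compound preincubation; data scaled to 57 uM ketoconazole as 100% inhibition.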

[18] = qHTS assay for small molecule activators of the p53 signaling pathway (AID 651743; active = well fitted activation curve with a large enough effect in the signal ratio, not every such curve was filed as active; the % refers to the signal ratio; note: % of control where 0% means no effect); settings: HCT-116 p53RE-bla, beta-lactamase FRET ratio, 16 h; activation: stronger effect = higher value
Summary of the method: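 Following 16 hours of compound exposure at 37 C, HCT-116 cells bearing the p53RE-bla reporter were loaded with LiveBLAzer B/G FRET substrate for 2 hours at room temperature and fluorescence intensity was recorded.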

[19] = qHTS assay for small molecule activators of the human pregnane X receptor (PXR) signaling pathway (AID 720659; call rule not given here; note: 0% is about no effect); settings: DPX-2 HepG2 CYP3A4-luciferase, 24 h; series mostly up to 92.3 µM
[20] = Cellular Toxicity (caspase-3) Hek293 (AID 664); settings: HEK293 caspase-3 activation, DMSO = 0%, 100 µM tamoxifen = 100%; at 92.2 µM (top of the series);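 note: cells exposed to compound for 16 h at 37 °C before readout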
Summary of the method: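 qHTS, HEK293 (human embryonic kidney), 16 h cpd exposure in complete medium. Caspase-3/7 activation = luminescence increase; normalized to DMSO/100 uM tamoxifen; Hill-fit AC50.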

S=C(NC1CCCCC1)NC1CCCCC1
inactive: Potency [1] > 92 µM | Potency [2] | Potency [3] | Potency [4] | Potency [5] | Potency [6] | outcome [7] | outcome [8] | Potency [9] | Potency [10] | activation [12] -0.887% | Potency [13] | Potency [14] | Potency [15]
active: Potency [11] 66.8 µM

C=C(C#N)C(=O)OCC
inactive: Potency [16] > 92 µM | Potency [2] | Potency [3] | Potency [17] | Potency [4] | Potency [5] | Potency [6] | outcome [8] | Potency [10] | Potency [11] | activation [18] 2.02% | activation [12] -1.44% | Potency [13] | Potency [14] | Potency [15] | outcome [19]

Cc1ccc(O)c(N)c1
inactive: Potency [16] > 92 µM | caspase-3 activation [20] 1.75% | Potency [17] | Potency [4] | Potency [6] | Potency [10] | activation [18] 2.36% | Potency [15]
active: Potency [5] 79.4 µM | Potency [11] 16.8 µM

CCOc1ccc2nc(N)sc2c1
inactive: Potency [16] > 92 µM | Potency [2] | Potency [3] | Potency [4] | outcome [7] | outcome [8] | activation [18] -1.71% | activation [12] -0.893% | Potency [15]

Brc1cc(Br)c(Oc2cc(Br)c(Br)cc2Br)cc1Br
inactive: Potency [16] > 92 µM | Potency [2] | Potency [3] | caspase-3 activation [20] 0.345% | Potency [17] | Potency [4] | Potency [5] | Potency [6] | outcome [7] | activation [12] 3.12% | Potency [13] | Potency [15] | outcome [19]

O=C(O)c1ccc([N+](=O)[O-])cc1
inactive: Potency [16] > 92 µM | Potency [3] | caspase-3 activation [20] 10.3% | Potency [17] | Potency [5] | Potency [6] | Potency [9] | Potency [10] | Potency [11] | activation [18] -2.78% and 0.222% | activation [12] -1.53% and -0.205% | Potency [13] | Potency [14] | Potency [15] | outcome [19]
active: caspase-3 activation [2] 85.2%
